Each structure is given as a SMILES string.

This assay can be described thus: inhibition of PEG-3 promoter-driven reporter – cell-based, HeLa, luciferase, CREF/GAPDH counter-screen panel, dose response (AID 624167). As to conditions: CREF/GAPDH counter-screens; run 2, dose range 1, at 100 µM (top of the series). For orientation: The purpose of a counterscreen is to sort out artefacts and off-target activity.
In general, inhibition refers to how much of the control response was suppressed. Low readings indicate a response near the control, high ones a response far below the control. The compound `O=C(CSC1c2ccccc2-c2ccccc21)N/N=C/c1ccccc1O` yielded an inhibition of 53.7%.

For the compound `COC(COC(N)=O)C1=C(N2CC2)C(=O)C(C)=C(N2CC2)C1=O` (stereo not drawn), the inhibition was 89%.

`CC1=CC2/C=C(\C)CCC(O)C(O)/C=C/C(=O)C23C(=O)NC(CC(C)C)C3C1C` (stereo not drawn) yielded an inhibition of 100%.

Take `C=Cc1cc(OC)c2c(c1)c(=O)oc1c2cc(OC)c2c(O)ccc(C3OC(C)C(O)C(C)(O)C3O)c21` (stereo not drawn): the inhibition was 40.5%.

For `COc1cc2nc(CN3CC=C(c4ccccc4)CC3)[nH]c(=O)c2cc1OC`, the inhibition was found to be 59.5%.

In turn, `CC(=O)OC1CC[C@]2(C#N)[C@H]3CC[C@]4(C)[C@H](C5C=CC(=O)O5)CCC4(O)C3CCC2(O)C1` (stereo partly drawn) came in with an inhibition of 83.6%.

As for `CC(=O)OC1(C)CC(C)C(=O)C(C(O)CC2CC(=O)NC(=O)C2)C1` (stereo not drawn), the inhibition was 95.8%.

As for `CCC(c1nnnn1-c1ccc2c(c1)OCCO2)N1CCC(n2c(=O)[nH]c3ccccc32)CC1` (stereo not drawn), the inhibition worked out at 100%.

The values are drawn from PubChem BioAssay AID624167 (Sanford-Burnham Center for Chemical Genomics, 2012).
